Source: PMC4336329 (PLoS ONE, 2015)
The whole screen tested about 310,000 compounds, of which about 14,000 (4.5%) showed an effect of 50% or more. The effect is printed as a negative number. This excerpt belongs to a sample that is enriched for strong results.

biological target: human ether-à-go-go-related gene (hERG) potassium channel (human, UniProt Q12809); test: primary screen, population patch clamp on CHO cells stably expressing hERG; higher = less effect of the substance
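Note: peak tail current of the secondary pulse compared with the same well before compound.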

Chain of human ether-à-go-go-related gene (hERG) potassium channel (Q12809 whole entry, looked up): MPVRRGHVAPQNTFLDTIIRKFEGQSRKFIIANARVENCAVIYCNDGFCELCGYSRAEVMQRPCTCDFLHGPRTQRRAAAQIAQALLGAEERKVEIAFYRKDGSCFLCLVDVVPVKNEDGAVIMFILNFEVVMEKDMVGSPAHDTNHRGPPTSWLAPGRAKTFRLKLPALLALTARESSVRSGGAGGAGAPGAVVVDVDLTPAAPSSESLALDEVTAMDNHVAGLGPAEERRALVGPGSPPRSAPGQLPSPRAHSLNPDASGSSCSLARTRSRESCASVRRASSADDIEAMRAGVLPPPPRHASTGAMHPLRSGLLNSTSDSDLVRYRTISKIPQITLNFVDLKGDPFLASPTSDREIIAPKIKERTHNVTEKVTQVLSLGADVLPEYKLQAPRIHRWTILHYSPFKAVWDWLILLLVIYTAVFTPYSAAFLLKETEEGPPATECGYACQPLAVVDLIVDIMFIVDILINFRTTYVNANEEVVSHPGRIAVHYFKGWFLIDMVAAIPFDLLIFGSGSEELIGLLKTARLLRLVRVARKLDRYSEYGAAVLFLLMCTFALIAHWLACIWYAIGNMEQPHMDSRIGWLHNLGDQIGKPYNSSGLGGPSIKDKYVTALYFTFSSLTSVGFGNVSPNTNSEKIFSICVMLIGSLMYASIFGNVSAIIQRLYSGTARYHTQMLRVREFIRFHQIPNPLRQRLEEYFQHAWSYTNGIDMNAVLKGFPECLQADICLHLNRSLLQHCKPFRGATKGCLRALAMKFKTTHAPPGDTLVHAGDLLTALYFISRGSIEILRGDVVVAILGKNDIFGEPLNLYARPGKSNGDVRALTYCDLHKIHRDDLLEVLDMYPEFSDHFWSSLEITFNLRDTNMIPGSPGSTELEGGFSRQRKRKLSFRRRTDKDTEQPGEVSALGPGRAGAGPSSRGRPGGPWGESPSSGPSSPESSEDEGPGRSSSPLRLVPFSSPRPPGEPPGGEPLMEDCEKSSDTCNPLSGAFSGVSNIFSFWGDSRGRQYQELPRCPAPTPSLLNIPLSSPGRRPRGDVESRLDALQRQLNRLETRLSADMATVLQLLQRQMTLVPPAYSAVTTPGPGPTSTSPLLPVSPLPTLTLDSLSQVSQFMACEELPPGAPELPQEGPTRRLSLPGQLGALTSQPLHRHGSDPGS

Row | SMILES | hERG current change (%, negative = inhibition) at 10uM [%]
1 | CCCNC(=O)c1cccc(NC(=O)C(C)C)c1 | -25.4
2 | CCN1C(=O)N(c2ccc(Cl)cc2)C(C)=CC1(C)C | 6.6
3 | O=S(=O)(NCc1ccccc1)NCc1ccccc1F | 7.69
4 | CCCCNC(=S)N(C)/N=C/c1ccccc1F | 2.14
5 | CCOC(=O)c1c(C)[nH]c(C)c1S(=O)(=O)N(C)CC(=O)Nc1ccccc1OC | -60
6 | CCOc1cccc(OCCOCCN2CCCC2)c1 | -10.1
7 | Cc1ccc(-c2nc(N)sc2CC(=O)OCC(=O)N2C(C)CCCC2C)cc1 (stereo not drawn) | -7.22
8 | Cc1cc2n(n1)C(c1sccc1C)Nc1ccccc1-2 (stereo not drawn) | -15.9
9 | O=C(Nc1ccc(F)cc1)C(c1ccccc1)N1CCN(CC(=O)N2CCCC2)CC1 (stereo not drawn) | -65.3
10 | COc1cc(-c2noc(C)c2C#Cc2ccccn2)cc(OC)c1OC | -29
11 | COc1ccc(Cl)cc1NC(=O)CSc1nnc(COc2ccccc2)n1C | -57.3
12 | Nc1nc(Oc2ccc(F)cc2)c(Br)c(=O)[nH]1 | 7.49
13 | O=C(NC1CCN(c2ncccn2)CC1)c1ccccc1F | 18.6
14 | N#CCCN(CC(=O)O)S(=O)(=O)c1ccccc1 | 5.74
15 | COc1ccc(CCNC(=O)C2CC3Cn4c(nc5cc(Cl)c(Cl)cc54)C3N2C)cc1 (stereo not drawn) | -23.5
16 | COc1cccc(CN2CCC(C(=O)N3CCN(c4ccccc4F)CC3)CC2)c1OC.O=C(O)C(=O)O | -10.2
17 | COc1cc(Br)cc(Br)c1OCC(=O)N/N=C/c1c(C)n(C)n(-c2ccccc2)c1=O | -23.1
18 | O=C(NC1CC1)C1CCN(C(=O)c2ccc(Cl)cc2)CC1 | 19.8
19 | Cc1cc(-c2ccccc2)n2ncnc2n1 | 12.5
20 | O=C(CCC1CCN(Cc2ccc(C#CCCO)cc2)CC1)NC1CC1 | -46.7
21 | Cc1ccc(-n2ncc3c(=O)n(CC(=O)NC4CCCC4)cnc32)cc1C | 5.66
22 | CSc1nc(N)c(C(=O)Nc2ccc([N+](=O)[O-])cc2)s1 | -12.3
23 | CC(C)(C)C1c2[nH]c3ccccc3c2CCN1CCCn1cccn1 (stereo not drawn) | -19.5

Row | SMILES | hERG current change (%, negative = inhibition) at 10uM [%]
24 | COC(=O)Nc1ccc(OC)c(OC)c1 | 4.01
25 | CC(/C=N\NC(=O)CN1CCN(Cc2ccccc2)CC1)=C\c1ccco1 | -53.6
26 | CCCNC(=O)N1[C@H]2CC[C@@H]1C(C(=O)OC)=C(c1ccc(OC(F)(F)F)cc1)C2 | -27.4
27 | CC(=O)Nc1ccc(SC[C@H](Cc2ccccc2)N2CCN(CCc3ccccc3)CCC2=O)cc1 | -55.9
28 | CCCCCCc1cc2cc(C(=O)NCc3ccccc3)c(=N)oc2cc1O | 5.76
29 | CN(C)S(=O)(=O)c1ccc2c(c1)C(=NO)c1cc(S(=O)(=O)N(C)C)ccc1-2 | 14.7
30 | COc1ccc(CN2CCNC(=O)C2CC(=O)NCCN2CCCCC2=O)c(F)c1 (stereo not drawn) | 19.1
31 | OCCn1nc2c3ccccc3nc-2n(-c2ccccc2)c1=S | -9.49
32 | CCS(=O)(=O)N1N=C(c2ccc(NS(C)(=O)=O)cc2)CC1c1ccccc1 (stereo not drawn) | -62.1
33 | O=C1c2ccccc2C(=O)N1n1c(=O)[nH]c2ccccc2c1=O | 14.9
34 | COc1ccc(C2CC(c3ccc(F)cc3)n3nc(NS(C)(=O)=O)nc3N2)cc1 (stereo not drawn) | 8.06
35 | COc1cccc(C(=O)NC2CC3CCCC(C2)N3CC(=O)Nc2ccc(N(C)C)cc2)c1 (stereo not drawn) | -49.3
36 | CCc1nn2c(=O)cc(COC(=O)c3ccc(SC)cc3OC)nc2s1 | -18.7
37 | COc1ccc(CNC(=O)C2(CC3CC(c4ccccc4)=NO3)CCN(C(=O)OC(C)(C)C)CC2)cc1 (stereo not drawn) | -30.5
38 | COc1cc(OC)cc(-c2c(-c3cccs3)c3cc(-c4ccc(OC)c(F)c4)ccc3n2C)c1 | 12.3
39 | CC(C)Oc1ccc(CNC2CCOC(C)(C)C2)cc1 (stereo not drawn) | 18
40 | CC1CCCC(C(=O)O)N1C(=O)CCSC(=O)c1ccccc1 (stereo not drawn) | -0.246
41 | O=C1C=C(O)c2cccc3cccc1c23 | 28.3
42 | O=C(NCCc1ccccc1)c1ccc(CS(=O)Cc2cccc(Cl)c2)o1 (stereo not drawn) | -6.23
43 | CN(C)S(=O)(=O)c1ccc(N2CCCC2)c(C(=O)Nc2nc3ccc(F)cc3s2)c1 | -37.1
44 | Cc1cc(C(=O)N/N=C/c2ccc(Cl)c([N+](=O)[O-])c2)c(C)n1-c1ccc(F)cc1 | -2.41
45 | CCOC(=O)CSc1nc2sc3c(c2c(=O)[nH]1)CC(C)(C)OC3 | 0.154
46 | C=CCn1c(SCc2ccccc2C#N)nnc1-c1ccccc1O | -23.7

Row | SMILES | hERG current change (%, negative = inhibition) at 10uM [%]
47 | O=C(NCCN1CCOCC1)c1cc2c(=O)n3ccccc3nc2n1Cc1ccccc1 | -5.9
48 | Cc1ccc(C(OC(=O)c2ccco2)C(=O)NC(C)(C)C)cc1 (stereo not drawn) | 10.8
49 | COc1ccc(CNc2ccc3c(c2)nc(C)n3C)cc1 | -31.9
50 | Cc1ccc(NC(=O)CSc2nnc(-c3ccccn3)n2C)cc1 | -28.1
51 | CCC(C)[C@H](NC(=O)Nc1ccc(S(N)(=O)=O)cc1)C(=O)OC (stereo partly drawn) | 13.1
52 | CCc1ccc(NC(=O)C2CCCN(S(C)(=O)=O)C2)cc1 (stereo not drawn) | 21.3
53 | Cn1c(=O)c(-c2cc(Br)ccc2N)nc2ccccc21 | -29.3
54 | COc1ccccc1C(=O)NCCOc1ccc(C)c(C)c1 | 18.5
55 | Cc1cc(C)cc(NC(=S)N2CCN(CCO)CC2)c1 | 14.3
56 | O=C(O)C(=O)O.O=[N+]([O-])c1ccc(S(=O)(=O)N2CCN(Cc3ccco3)CC2)cc1 | 15.3
57 | Cc1cc(Br)ccc1OCCOCCN1CCCC1.O=C(O)C(=O)O | -60.7
58 | Cc1cc(=O)n2nc(N3CCC(C(=O)NCc4ccco4)CC3)sc2n1 | 17.9
59 | Cc1ccc(-c2nc(-c3ccccn3)sc2CC(=O)O)cc1 | 2.76
60 | CCSc1nc2ccccc2c(=O)n1CCc1ccc(OC)c(OC)c1 | 14.9
61 | O=C(/C=C/c1ccco1)N1CCN(C/C=C/c2ccccc2)CC1 | -58.8
62 | CC(C(=O)Nc1cc([N+](=O)[O-])ccc1Cl)N1CCN(c2ccccc2)CC1 (stereo not drawn) | 12.3
63 | CN(C)CCCN(C(=O)COc1ccc(Cl)cc1)c1nc2cc3c(cc2s1)OCO3.Cl | -59.7
64 | Cc1cccc2[nH]c(CN(C)Cc3nc(CC4CC4)no3)nc12 | -11.8
65 | COc1ccc(CCN(C)C(=O)c2cc(-c3ccccc3)nc3ccccc23)cc1OC | -4.79
66 | CCN(CC)CCCN1CC(O)=C(c2nc3ccccc3s2)C1=N | -34.2
67 | O=c1c2cc(NC(=S)NC3CCCC3)ccc2nc2n1CCCCC2 | -59.6
68 | CCc1ccc(/C=N/NC(=O)c2nnn(-c3nonc3N)c2CN2CCOCC2)cc1 | -11.6
69 | Cc1cc(NC(=O)CCC(=O)N(Cc2ccc(F)cc2)C(C(=O)NC2CCCC2)c2ccco2)no1 (stereo not drawn) | 0.819

Row | SMILES | hERG current change (%, negative = inhibition) at 10uM [%]
70 | CCOc1ccc(/C(O)=C2/C(=O)C(=O)N(c3cc(C)on3)C2c2ccc(C(=O)OC)cc2)cc1 (stereo not drawn) | 11.3
71 | CCCCc1cn(C[C@H]2CC[C@@H]([C@@H]3CC[C@H](Cn4cc(CCCC)nn4)O3)O2)nn1 | -54.9
72 | COc1cc(C#N)ccc1OCC(=O)NCCC1=CCCCC1 | -13.2
73 | COc1ccccc1N1CCN(Cc2ccc(SC)cc2)CC1.O=C(O)C(=O)O | -72.9
74 | Cc1cc(C)cc(N(CC(=O)N2CCC(C)CC2)S(C)(=O)=O)c1 | -38.6
75 | Cc1cc(C)n(C(=O)c2cccc([N+](=O)[O-])c2)n1 | -5.46
76 | c1ccc(C(c2ccccc2)c2noc(CN3CCN(C4CCCC4)CC3)n2)cc1 | -70.1
77 | NS(=O)(=O)c1ccc(CCNC(=O)c2cc(-c3ccco3)nc3ccccc23)cc1 | -58.3
78 | CC(C)(C)c1ccc(C(=O)N2CCCN(c3ccc([N+](=O)[O-])cn3)CC2)cc1 | -72.3
79 | CCOC(=O)C1CCCN(C(=O)COc2ccc(N(C)S(=O)(=O)c3ccc(F)cc3)cc2)C1 (stereo not drawn) | -66.5
80 | COCCN(C(C)=O)c1nnc(-c2cnccn2)s1 | 6.11
81 | CCOC(=O)CNC(=O)c1ccc(C)cc1 | 4.88
82 | Cc1ccc(C)c(SCC(=O)NNC(=O)c2csc(N3CCOCC3)n2)c1 | -55.1
83 | Fc1ccc(CN2CCSCC2)cc1Br | -11.1
84 | CCN(C(=O)CSc1nc(N)cc(=O)[nH]1)c1c(N)n(Cc2ccccc2)c(=O)[nH]c1=O | 2.41
85 | CCSc1nnc(NC(=O)C2CCCCC2C(=O)OCC(F)(F)C(F)F)s1 (stereo not drawn) | 17.9
86 | Cc1cc2occ(CC(=O)N(C)CC(=O)Nc3ccc(F)cc3)c2cc1C | -9.51
87 | CO[C@@]1(NC(=O)C2SC(=C(C(N)=O)C(=O)O)S2)C(=O)N2C(C(=O)O)=C(CSc3nnnn3C)CS[C@@H]21 (stereo partly drawn) | 13.6
88 | COc1ccc(OC)c(C2CC(c3ccc(NS(C)(=O)=O)cc3)=NN2C(=O)c2ccccc2)c1 (stereo not drawn) | -67.2
89 | O=C1CC(NNc2nc3ccccc3s2)C(=O)N1c1ccccc1 (stereo not drawn) | -1.89
90 | COc1ccc(C(CC(=O)O)NC(C)=O)cc1OC (stereo not drawn) | 10.4
